PubChem BioAssay (NCI)
“And” between values parts separate entries of the source, which are not always exact repeats. Equal entries are not always repeated. The panel holds about 83,000 compounds, 20% with a hit somewhere; the sample as a whole holds those more often.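 Each cell line was grown in a 96-well plate and treated with one concentration of compound for 48 hours. Values below 10 were considered active.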 A number with no mark means an inactive call. The source made the active and inactive calls.

Assays:
Assay in all cases: NCI-60 one-dose screen, 48 h (100 = growth as untreated, 0 = no growth, -100 = all killed)
NCI-H23 lung = tested on: NCI-H23 lung
NCI-H226 lung = tested on: NCI-H226 lung
NCI-H322M lung = tested on: NCI-H322M lung
HOP-62 NSCLC = tested on: HOP-62 NSCLC
NCI-H460 lung = tested on: NCI-H460 lung
HOP-92 NSCLC = tested on: HOP-92 NSCLC
NCI-H522 lung = conditions: 10 µM unless noted
A549/ATCC NSCLC = tested on: A549/ATCC NSCLC
786-0 renal = tested on: 786-0 renal
COLO 205 colon = tested on: COLO 205 colon
DU-145 prostate = tested on: DU-145 prostate
K-562 leukemia = tested on: K-562 leukemia
MALME-3M melanoma = tested on: MALME-3M melanoma
MDA-MB-231 breast = tested on: MDA-MB-231 breast
RXF 393 renal = tested on: RXF 393 renal
SF-268 CNS = tested on: SF-268 CNS
SF-295 CNS = tested on: SF-295 CNS
SF-539 CNS = tested on: SF-539 CNS
UACC-257 melanoma = tested on: UACC-257 melanoma
M14 melanoma = tested on: M14 melanoma

Question: How did the growth (NCI-H23 lung; 10 µM) turn out when `COc1ccc(CC(=O)c2ccc(O)cc2O)cc1` was run?
Answer: The growth was 104%.

Question: What about the growth (NCI-H226 lung; 10 µM) of the same compound?
Answer: Its growth is 133%.

Question: And the growth (NCI-H322M lung; 10 µM)?
Answer: The growth was 122%.

Question: And the growth (HOP-62 NSCLC; 10 µM)?
Answer: The growth was 88.4%.

Question: And the growth (NCI-H460 lung; 10 µM)?
Answer: The growth was 115%.

Question: What about the growth (HOP-92 NSCLC; 10 µM) of the same compound?
Answer: Its growth is 94.4%.

Question: And the growth (NCI-H522 lung)?
Answer: Its growth is 4.52% (active).

Question: What about the growth (A549/ATCC NSCLC; 10 µM) of the same compound?
Answer: Its growth is 109%.

Question: What about the growth (786-0 renal; 10 µM) of the same compound?
Answer: Its growth is 96.5%.

Question: What about the growth (COLO 205 colon; 10 µM) of the same compound?
Answer: The growth was 207%.

Question: What about the growth (DU-145 prostate; 10 µM unless noted) of the same compound?
Answer: Its growth is 138%.

Question: And the growth (K-562 leukemia; 10 µM)?
Answer: The growth was 98.7%.

Question: What about the growth (MALME-3M melanoma; 10 µM) of the same compound?
Answer: Its growth is 128%.

Question: What about the growth (MDA-MB-231 breast; 10 µM) of the same compound?
Answer: The growth was 117%.

Question: And the growth (RXF 393 renal; 10 µM unless noted)?
Answer: Its growth is 144%.

Question: What about the growth (SF-268 CNS; 10 µM) of the same compound?
Answer: Its growth is 132%.

Question: What about the growth (SF-295 CNS; 10 µM) of the same compound?
Answer: Its growth is 113%.

Question: And the growth (SF-539 CNS; 10 µM)?
Answer: Its growth is 99.3%.

Question: What about the growth (UACC-257 melanoma; 10 µM) of the same compound?
Answer: The growth was 119%.

Question: What about the growth (M14 melanoma; 10 µM) of the same compound?
Answer: The growth was 103%.

Question: Which results are given for `CCCCCCCCCCSC(=N)N`?
Answer: growth (NCI-H23 lung; 10 µM): 87.4%; growth (NCI-H226 lung; 10 µM): 99.7%; growth (NCI-H322M lung; 10 µM): 88.7%; growth (HOP-62 NSCLC; 10 µM): 68%; growth (NCI-H460 lung; 10 µM): 23.8%; growth (HOP-92 NSCLC; 10 µM): 21.6%; growth (NCI-H522 lung): 45.6%; growth (A549/ATCC NSCLC; 10 µM): 77%; growth (786-0 renal; 10 µM): 51%; growth (COLO 205 colon; 10 µM): -84% (active); growth (DU-145 prostate; 10 µM unless noted): 79.9%; growth (K-562 leukemia; 10 µM): 11.1%; growth (MALME-3M melanoma; 10 µM): 81.3%; growth (MDA-MB-231 breast; 10 µM): 13%; growth (RXF 393 renal; 10 µM unless noted): 46.1%; growth (SF-268 CNS; 10 µM): 73.9%; growth (SF-295 CNS; 10 µM): 56.4%; growth (SF-539 CNS; 10 µM): 68.4%; growth (UACC-257 melanoma; 10 µM): 29.8%

Question: What does the source list for `NNc1ccc2ccccc2c1`?
Answer: growth (NCI-H23 lung; 10 µM): 87.9% and 94.4%; growth (NCI-H226 lung; 10 µM): 87.3% and 85.8%; growth (NCI-H322M lung; 10 µM): 83% and 97.3%; growth (HOP-62 NSCLC; 10 µM): 81.1% and 97.4%; growth (NCI-H460 lung; 10 µM): 105%; growth (HOP-92 NSCLC; 10 µM): 97% and 95.6%; growth (NCI-H522 lung): 79.5% and 98.6%; growth (A549/ATCC NSCLC; 10 µM): 102% and 106%; growth (786-0 renal; 10 µM): 99.8% and 98.3%; growth (COLO 205 colon; 10 µM): 94% and 109%; growth (DU-145 prostate; 10 µM unless noted): 98.5% and 111%; growth (K-562 leukemia; 10 µM): 86% and 115%; growth (MALME-3M melanoma; 10 µM): 90.1% and 96.8%; growth (MDA-MB-231 breast; 10 µM): 68.7% and 90.1%; growth (RXF 393 renal; 10 µM unless noted): 122% and 98.9%; growth (SF-268 CNS; 10 µM): 75.8% and 96.8%; growth (SF-295 CNS; 10 µM): 95.8% and 102%; growth (SF-539 CNS; 10 µM): 86% and 100%; growth (UACC-257 melanoma; 10 µM): 107% and 105%; growth (M14 melanoma; 10 µM): 89.6% and 96.8%

Question: Which growth (NCI-H23 lung; 10 µM) does the source give for `CCCC1CCC(=C2C(=O)CCC2=O)O1` (stereo unspecified) here?
Answer: Its growth is 102% and 98.7%.

Question: And the growth (NCI-H226 lung; 10 µM)?
Answer: Its growth is 102% and 108%.

Question: What about the growth (NCI-H322M lung; 10 µM) of the same compound?
Answer: The growth was 90.9% and 96.9%.

Question: What about the growth (HOP-62 NSCLC; 10 µM) of the same compound?
Answer: Its growth is 90.6% and 101%.

Question: And the growth (NCI-H460 lung; 10 µM)?
Answer: Its growth is 101% and 113%.

Question: And the growth (HOP-92 NSCLC; 10 µM)?
Answer: Its growth is 103%.

Question: What about the growth (NCI-H522 lung) of the same compound?
Answer: Its growth is 121% and 83.9%.

Question: And the growth (A549/ATCC NSCLC; 10 µM)?
Answer: The growth was 110% and 97.5%.

Question: What about the growth (786-0 renal; 10 µM) of the same compound?
Answer: Its growth is 105% and 92.9%.

Question: What about the growth (COLO 205 colon; 10 µM) of the same compound?
Answer: The growth was 100% and 99.2%.

Question: What about the growth (DU-145 prostate; 10 µM unless noted) of the same compound?
Answer: Its growth is 102% and 92.3%.

Question: And the growth (K-562 leukemia; 10 µM)?
Answer: Its growth is 145% and 121%.

Question: What about the growth (MALME-3M melanoma; 10 µM) of the same compound?
Answer: Its growth is 103% and 101%.

Question: And the growth (MDA-MB-231 breast; 10 µM)?
Answer: The growth was 102% and 101%.

Question: What about the growth (RXF 393 renal; 10 µM unless noted) of the same compound?
Answer: The growth was 103% and 97.7%.

Question: And the growth (SF-268 CNS; 10 µM)?
Answer: Its growth is 100% and 107%.

Question: What about the growth (SF-295 CNS; 10 µM) of the same compound?
Answer: Its growth is 97.3% and 89.8%.

Question: What about the growth (SF-539 CNS; 10 µM) of the same compound?
Answer: Its growth is 92.7% and 96.7%.

Question: And the growth (UACC-257 melanoma; 10 µM)?
Answer: The growth was 106% and 95.3%.

Question: And the growth (M14 melanoma; 10 µM)?
Answer: Its growth is 100% and 74.4%.

Question: For `O=c1ccn(C2CC(O)C(COC(c3ccccc3)(c3ccccc3)c3ccccc3)O2)c(=O)[nH]1` (stereo unspecified), which growth (NCI-H23 lung; 10 µM) is on record?
Answer: The growth was 101%.

Question: What about the growth (NCI-H23 lung; 100 µM) of the same compound?
Answer: Its growth is 69.2%.

Question: And the growth (NCI-H226 lung; 10 µM)?
Answer: Its growth is 91.7%.

Question: And the growth (NCI-H226 lung; 100 µM)?
Answer: The growth was 36.2%.

Question: What about the growth (NCI-H322M lung; 10 µM) of the same compound?
Answer: Its growth is 87.5%.

Question: And the growth (NCI-H322M lung; 100 µM)?
Answer: Its growth is 68.8%.

Question: What about the growth (HOP-62 NSCLC; 10 µM) of the same compound?
Answer: The growth was 89.2%.

Question: What about the growth (HOP-62 NSCLC; 100 µM) of the same compound?
Answer: The growth was 72%.

Question: And the growth (NCI-H460 lung; 10 µM)?
Answer: The growth was 91.2%.

Question: What about the growth (NCI-H460 lung; 100 µM) of the same compound?
Answer: Its growth is 39.4%.

Question: And the growth (HOP-92 NSCLC; 10 µM)?
Answer: The growth was 87.8%.

Question: What about the growth (HOP-92 NSCLC; 100 µM) of the same compound?
Answer: The growth was 25.4%.

Question: What about the growth (NCI-H522 lung) of the same compound?
Answer: Its growth is 53.6% [100 µM].

Question: What about the growth (A549/ATCC NSCLC; 10 µM) of the same compound?
Answer: Its growth is 74.8%.

Question: What about the growth (A549/ATCC NSCLC; 100 µM) of the same compound?
Answer: Its growth is 44%.

Question: And the growth (786-0 renal; 10 µM)?
Answer: The growth was 82%.

Question: And the growth (786-0 renal; 100 µM)?
Answer: The growth was 65.5%.

Question: What about the growth (COLO 205 colon; 10 µM) of the same compound?
Answer: The growth was 114%.

Question: And the growth (COLO 205 colon; 100 µM)?
Answer: Its growth is 59.4%.

Question: What about the growth (DU-145 prostate; 10 µM) of the same compound?
Answer: Its growth is 107%.

Question: What about the growth (DU-145 prostate; 100 µM) of the same compound?
Answer: The growth was 55.7%.

Question: What about the growth (K-562 leukemia; 10 µM) of the same compound?
Answer: The growth was 79.1%.

Question: And the growth (K-562 leukemia; 100 µM)?
Answer: The growth was 26.5%.

Question: What about the growth (MALME-3M melanoma; 10 µM) of the same compound?
Answer: The growth was 94.4%.

Question: What about the growth (MALME-3M melanoma; 100 µM) of the same compound?
Answer: Its growth is 70.7%.

Question: What about the growth (MDA-MB-231 breast; 10 µM) of the same compound?
Answer: The growth was 73.5%.

Question: What about the growth (MDA-MB-231 breast; 100 µM) of the same compound?
Answer: The growth was 66.1%.

Question: And the growth (RXF 393 renal; 10 µM)?
Answer: Its growth is 86.5%.

Question: And the growth (RXF 393 renal; 100 µM)?
Answer: The growth was 36.6%.

Question: And the growth (SF-268 CNS; 10 µM)?
Answer: The growth was 83%.

Question: And the growth (SF-268 CNS; 100 µM)?
Answer: Its growth is 42.9%.

Question: And the growth (SF-295 CNS; 100 µM)?
Answer: The growth was 38.2%.

Question: What about the growth (SF-539 CNS; 10 µM) of the same compound?
Answer: Its growth is 97.2%.

Question: What about the growth (SF-539 CNS; 100 µM) of the same compound?
Answer: Its growth is 60.3%.

Question: And the growth (UACC-257 melanoma; 100 µM)?
Answer: Its growth is 55.2%.

Question: And the growth (M14 melanoma; 10 µM)?
Answer: The growth was 81.4%.

Question: And the growth (M14 melanoma; 100 µM)?
Answer: The growth was 52.5%.
